# DT40 TDP1 CPT = growth inhibition of DT40 Tdp1-/-;hTDP1 cells with camptothecin (screen for TDP1 inhibitors); 12% of 420,000 active; chicken DT40 Tdp1-/-;hTDP1 cells + 20 nM CPT, ATP luminescence, 48 h; Potency, µM (highest dose often 46.2 µM), inactives show at the highest dose activity change, negative = growth inhibition, usual class: inhibitors; further: potency means the concentration at half of the fitted maximal effect; nearly all actives have a fitted effect of over 55% in size
#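 Chicken DT40 Tdp1-/- cells stably complemented with human TDP1 were seeded at 400 cells/well in medium containing 20 nM camptothecin, exposed to pin-transferred compounds, and grown at 37 °C for at least 48 hr. Viability was read as ATP luminescence.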
# HT1080 IDH1KD tx = HT-1080 IDH1 knockdown cell toxicity (counter line) | HT-1080 IDH1 knockdown viability, ATP luminescence, 48 h | Potency, µM (doses to about 46.1 µM), for inactives: at the highest dose activity, negative = toxicity, usual class: cytotoxic | 2% of 360,000 active;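 further: potency means the concentration at half of the fitted maximal effect; 0% = DMSO wells and -100% = cell-free medium wells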
#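 CellTiter-Glo luminescence after 48 h compound exposure at 37 degrees C of IDH1-knockdown HT-1080 cells in 5% FBS RPMI. %Activity scaled between DMSO wells and cell-free media wells, with curves fitted and assigned curve classes.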
# HT1080-NT tox = kills 2HG-producing HT-1080-NT fibrosarcoma cells | Potency, µM (titrated, usually from 46.1 µM), without a hit: at the top dose activity, negative = less viability, hits mostly cytotoxic | 1.6% of 360,000 active | HT-1080-NT fibrosarcoma viability, CellTiter-Glo ATP luminescence, 48 h | AID 686970;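 further: NT is the 2HG producing partner of a matched IDH1 knockdown line; potency means the concentration at half of the fitted maximal effect; 0% = DMSO-treated cells and -100% = media-only wells without cells; nearly all actives have a fitted effect of over 55% in size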
#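 Viability of the 2HG-overproducing fibrosarcoma line after 48 hours of compound exposure at 37 degrees C was determined by luminescence with CellTiter-Glo, and concentration-effect curves were then fitted and categorized.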
# IL1B secr inh = blocks inflammasome-driven IL-1 beta release; AID 743279; activity change, % at 57.5 µM; 4.7% of 360,000 active; THP-1 LPS/ATP IL-1B secretion, AlphaLISA, 16 h; stronger effect = lower value; in the data active means activity change below about -50%; inconclusive means mostly about -30% to -49%
#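 Secreted IL-1B measured by AlphaLISA bead assay after 16 h compound exposure of THP-1 cells; compounds (final up to 57.5 uM) added 1 h before LPS (250 ng/mL) and ATP (1.25 mM) stimulation; lower signal means less secretion.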
# DT40 TDP1 no CPT = qHTS for Inhibitors of human tyrosyl-DNA phosphodiesterase 1 (TDP1): qHTS in cells in absence of CPT; Potency, µM (highest dose often 46.2 µM), for the others: top-dose activity change, negative = growth inhibition, actives largely listed as inhibitors; AID 686978, 2013; DT40 Tdp1-/- hTDP1 cells, no CPT, ATP luminescence, 48 h; 15% of 420,000 active; further: potency means the concentration at half of the fitted maximal effect; nearly all actives have a fitted effect of over 55% in size
#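 Luminescent ATP content (CellTiter-Glo) served as the growth readout. Knockout chicken DT40 cells expressing human TDP1 were exposed to compounds without camptothecin for a minimum 48 hr at 37 °C.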
# The depositor's hits bear a star; u = inconclusive; x = no result shown; ! = a repeat was not active. This is a sample that favours compounds with a hit; in the whole collection about 19% have one here. Unless noted, the call rests on the fitted dose curve; in most records, active means well fitted curve in the direction sought with a large enough effect; inconclusive means small, poorly fitted or top-dose-only effect, or another doubt; inactive means no such curve, though single readings can be large; an effect the other way counts as inactive or inconclusive. Unless noted, on the % scale 0 is the no-effect control and ±100 the full control effect.
SMILES,DT40 TDP1 CPT,HT1080 IDH1KD tx,HT1080-NT tox,IL1B secr inh,DT40 TDP1 no CPT
Cc1ccc(C(=O)Nc2cc3nn(-c4ccccc4)nc3cc2Cl)c(C)c1,-1.2%,x,x,x,0.9%
CC(=NCCCn1ccnc1)c1c(C)[nH]n(-c2ccc([N+](=O)[O-])cc2)c1=O,-10.7%,0.3%,-9.1%,-0.1,-27.1%
O=C(NCc1ccccc1Cl)C1CCN(C(=O)N2CCOc3ccccc32)CC1,-4.3%,x,x,x,u
Nc1ccc(S(=O)(=O)NC2=NCCCCC2)cc1,-21.0%,26.5%,22.0%,-5.4,-11.2%
CCCCCCn1c(CN2CCC(C)CC2)nc2c1c(=O)n(C)c(=O)n2C,u,-4.6%,13.7%,40.8,16.4µM*
CCc1ccccc1NS(=O)(=O)c1ccc2[nH]cc(C(=O)NC3CCCC3)c(=O)c2c1,u,18.4µM*,u,-29.9,u
COc1ccc(C)cc1S(=O)(=O)N(C)CC(=O)N1CCCC1,-16.2%,15.0%,6.9%,-15.3,-0.3%
Cc1ccc(Cl)cc1NC(=S)NCCCSC1CCCCC1,u,18.4µM*,-29.8%,-100.6*,18.4µM*
COc1ccc(OC)c(NC(=O)N2CC3CCCN3c3ccccc32)c1 (stereo unspecified),u,x,x,x,23.1µM*
CC(C)(C(=O)O)n1cncn1,15.4%,-13.6%,10.9%,22.8,-16.3%
Cc1cc(O)ccc1Nc1nc(-c2cccnc2)cs1,-50.8%,u,-1.1%,-0.5,-51.8%
C/C(=N\Nc1nc2ccccc2s1)c1ccc(Br)s1,u,u,u,-103.5*,u
CO/N=C/C=C1/N(C)c2ccccc2C1(C)C,u,8.9%,-0.3%,-19.2,-5.7%
Cc1cnc(C)c(-c2cc(F)cc3c2OC(CNC(=O)c2cc(Cl)ccc2F)C3)n1 (stereo unspecified),-3.2%,x,x,x,-9.3%
Cc1ccc(-c2c(C(=O)NCc3ccc(F)cc3)oc(=O)c3ccccc23)cc1,u,-2.8%,-2.1%,u,20.6µM*!
COc1cc(/C=N/n2cnnc2)ccc1Oc1nc(Cl)ncc1F,16.4µM*,-1.1%,4.3%,-18.0,u
Cc1ccc(S(=O)(=O)N2CCN(C(=O)CSc3nccn3C)CC2)cc1,-4.3%,13.0%,6.8%,-6.0,-28.7%
N#Cc1ccc(CSc2nnc(-c3c[nH]c4ccccc34)n2-c2ccccc2)cc1,u,u,-18.3%,-67.1*,23.1µM*
O=C(CSc1nnnn1-c1cccnc1)Nc1ccc(F)cc1F,-7.0%,-0.5%,-7.4%,0.0,2.2%
COc1ccc(-c2c(-c3ccccc3)n(C)c3ccccc23)cc1,3.9%,18.9%,4.3%,16.7,-18.9%
Fc1ccc(NC(=S)NCCc2ccccn2)cc1,3.9%,8.2%,-0.7%,-18.5,u
C=CCn1c(C)cc(C(=O)CSc2nnc(NCc3ccccc3)s2)c1C,9.2µM*,u,u,-4.8,14.6µM*
CC(COc1ccccc1)N1CCC(CO)(CCc2ccccc2)CC1 (stereo unspecified),u,u,16.4µM*,-66.6*,u
CCC(=O)c1ccc(OCC(=O)OCC(=O)N2c3ccccc3CC2C)cc1 (stereo unspecified),11.6%,6.8%,1.1%,31.2,-5.7%
NC(=O)C1CCN(C(=O)C2CC(=O)N(c3ccc4c(c3)OCCO4)C2)CC1 (stereo unspecified),-8.7%,3.4%,1.7%,7.0,-0.9%
SMILES,DT40 TDP1 CPT,HT1080 IDH1KD tx,HT1080-NT tox,IL1B secr inh,DT40 TDP1 no CPT
Cc1cc2c(cc1NC(=O)c1ccc(C(C)(C)C)cc1)n(C)c(=O)c(=O)n2C,23.1µM*,x,x,x,25.9µM*
CN1CCN(NC(=O)/C=C/c2ccc(Br)cc2)CC1,1.1%,0.3%,12.7%,0.0,-4.8%
O=C(NC1CCCCC1)C(c1ccccc1F)N(Cc1ccco1)C(=O)Cn1nnc2ccccc21 (stereo unspecified),u,-0.9%,-8.0%,-7.0,18.4µM*
Cc1oc(-c2ccccc2Cl)nc1CN1CCCC1c1ccc(F)cc1 (stereo unspecified),u,-4.8%,-0.1%,11.5,-36.3%
CC1(C(=O)Nc2ccc3c(c2)OCCO3)CCC(=O)N1CCOc1ccccc1 (stereo unspecified),-12.8%,22.4%,18.0%,-11.6,4.7%
COc1ccc(CN(Cc2ccccc2)C(=O)CN2CCN(C)CC2)cc1COc1ccc(NC(C)=O)cc1,u,-13.6%,-16.3%,x,17.8µM*
CCOc1ccc(NC(=O)Cn2cc(C(=O)c3ccc(F)cc3)c(=O)c3cc4c(cc32)OCCO4)cc1,-21.0%,x,x,x,-1.7%
COc1cc(NS(=O)(=O)c2ccc3c(c2)CCN3S(C)(=O)=O)cc(OC)c1,18.4µM*,x,x,x,5.17µM*
Cn1c(Cc2ccccc2)nnc1SCC(=O)NC1CCCC1,-5.1%,3.7%,2.7%,7.8,0.2%
COc1ccccc1-c1noc(CSc2nc3ccc(C)cc3[nH]2)n1,u,x,x,x,16.4µM*
CCOc1cc(C2C(C#N)=C(N)OC(C)=C2C(C)=O)c(Br)c(Br)c1OC(C)C (stereo unspecified),4.61µM*,14.6µM*,7.31µM*,0.0,4.61µM*
CCCC[C@@H]1CNCCN1CCc1cccc2ccccc12,23.1µM*,-14.0%,-14.5%,u,18.4µM*
COc1ccc(C(CC(=O)Nc2ccccc2OC)n2cccc2)cc1 (stereo unspecified),16.4µM*,-6.2%,-5.0%,-4.1,10.3µM*
CNc1ccccc1,5.1%,6.1%,2.9%,8.0,9.6%
